Assay results as given in PubChem BioAssay (Tox21).
“And” between values parts separate entries of the source, which are not always exact repeats. Equal entries are not always repeated. Results filed as inconclusive are left out. Some structures have more than one record in an assay (separate samples or runs), and their calls can disagree. The source made the active and inactive calls. Calls come from the whole dose curve; as a rule, active = well fitted curve in the direction sought with a large enough effect in the repeat runs; inconclusive = weak or mixed curves; inactive = no such curve, though single readings can be large; an effect the other way counts as inactive or inconclusive.

What was measured:
[1] = qHTS RealTime-Glo MT Cell Viability Assay in HepG2 cells - 8 hour (AID 1224873); note: nearly all actives have a fitted effect of over 55% in size; note: potency is the fitted concentration of half-maximal effect
Summary of the method: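 HepG2 cells mixed with RealTime-Glo MT reagents (NanoLuc plus cell-permeant prosubstrate) were seeded at 600 cells/well, incubated 5 h at 37 C/5% CO2, then pinned with compounds in DMSO; nonlytic luminescence tracked viability during 40 h treatment.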

[2] = qHTS RealTime-Glo MT Cell Viability Assay in HEK293 cells - 40 hour (AID 1224874); details: RealTime-Glo luminescence; max response: stronger effect = lower value; note: nearly all actives have a fitted effect of over 50% in size; note: potency is the fitted concentration of half-maximal effect
Summary of the method: (§1)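 Kinetic, non-lysing viability readout. Seed HEK293 (600/well) with reagent, incubate 5 h at 37 C/5% CO2, pin 23 nL compound in DMSO, incubate at 37 C, read luminescence at 0, 8, 16, 24, 32, 40 h.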

[3] = A CellTox Green Cytotoxicity Assay to monitor cytotoxicity in HEK293 cells - 24 hour (AID 1224875); note: nearly all actives have a fitted effect of over 45% in size; note: potency is the fitted concentration of half-maximal effect
Summary of the method: (§2)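 Real-time, in one plate: 600 HEK293 cells/well with dead-cell DNA dye, pinned compound after 5 h, 37 C incubation over 40 h; viable cells give no appreciable fluorescence.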

[4] = A CellTox Green Cytotoxicity Assay to monitor cytotoxicity in HepG2 cells - 16 hour (AID 1224876); note: nearly all actives have a fitted effect of over 45% in size; note: potency is the fitted concentration of half-maximal effect
Summary of the method: (§3)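 Cytotoxicity was tracked as dead-cell DNA fluorescence in HepG2 cells treated with test compounds at 37 C; each time-point value comes from one kinetic series spanning 0, 8, 16, 24, 32 and 40 h.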

[5] = qHTS RealTime-Glo MT Cell Viability Assay in HepG2 cells - 32 hour (AID 1224877); note: nearly all actives have a fitted effect of over 55% in size; note: potency is the fitted concentration of half-maximal effect
Summary of the method: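 Luminescence read-out: viable HepG2 cells reduce a prosubstrate to a NanoLuc substrate, giving a signal proportional to live cell number. Reads taken at 0, 8, 16, 24, 32 and 40 h of compound exposure at 37 C.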

[6] = A CellTox Green Cytotoxicity Assay to monitor cytotoxicity in HepG2 cells - 40 hour (AID 1224879); note: nearly all actives have a fitted effect of over 40% in size; note: potency is the fitted concentration of half-maximal effect
Summary of the method: as §3

[7] = qHTS RealTime-Glo MT Cell Viability Assay in HEK293 cells - 0 hour (AID 1224880); note: top concentration of the series differs between compounds; nearly all actives have a fitted effect of over 45% in size
Summary of the method: as §1

[8] = A CellTox Green Cytotoxicity Assay to monitor cytotoxicity in HEK293 cells - 32 hour (AID 1224881); note: nearly all actives have a fitted effect of over 40% in size; note: potency is the fitted concentration of half-maximal effect
Summary of the method: as §2

[9] = A CellTox Green Cytotoxicity Assay to monitor cytotoxicity in HepG2 cells - 24 hour (AID 1224878); note: nearly all actives have a fitted effect of over 45% in size; note: potency is the fitted concentration of half-maximal effect
Summary of the method: as §3

[10] = qHTS RealTime-Glo MT Cell Viability Assay in HEK293 cells - 16 hour (AID 1224872); note: nearly all actives have a fitted effect of over 50% in size; note: potency is the fitted concentration of half-maximal effect
Summary of the method: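 Nonlytic real-time viability readout: viable cells convert prosubstrate to NanoLuc substrate, giving luminescence proportional to live cell number. HEK293, 600 cells/well, compound added after 5 h, continuous culture at 37 C.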
% is set by controls: 0 for no effect and ±100 for the full control effect.

O=C(O)c1cc[c]([Hg][Cl])cc1
inactive: Potency [7]
active: Potency [1] 34.7 µM | Potency [2] 15.5 µM | Potency [3] 24.5 µM | Potency [4] 38.9 µM | Potency [5] 24.5 µM | Potency [6] 19.5 µM | Potency [8] 21.9 µM

CC(C)CCCCCCCOP(=O)(Oc1ccccc1)Oc1ccccc1
inactive: Potency [1] | max response [2] -33.6% | Potency [3] | Potency [4] | Potency [5] | Potency [9] | Potency [6] | Potency [8]

O=[N+]([O-])c1c2ccccc2cc2ccccc12
active: Potency [3] 5.43 µM | Potency [4] 1.08 µM | Potency [6] 60.9 µM | Potency [8] 5.43 µM
inactive: Potency [1] | max response [2] 1.8% | Potency [5] | Potency [7]

Cc1cccc(OP(=O)(Oc2cccc(C)c2)Oc2cccc(C)c2)c1
inactive: Potency [1] | max response [2] 5.97% | Potency [3] | Potency [4] | Potency [5] | Potency [9] | Potency [6] | Potency [7] | Potency [8]

CC(C)OC(=O)C(O)(c1ccc(Cl)cc1)c1ccc(Cl)cc1
active: Potency [10] 30.9 µM | Potency [2] 24.5 µM | Potency [6] 38.9 µM | Potency [8] 54.9 µM
inactive: Potency [7]

Cn1cc(C2=C(c3cn(C4CCN(Cc5ccccn5)CC4)c4ccccc34)C(=O)NC2=O)c2ccccc21
inactive: Potency [10] | Potency [3] | Potency [9] | Potency [8]

CC(C)CC(C)(c1ccc(O)cc1)c1ccc(O)cc1
inactive: Potency [5] | Potency [7]
active: Potency [2] 27.6 µM | Potency [6] 43.8 µM | Potency [8] 49.1 µM
43.8 µM (active) and inactive: Potency [10]

CC1(C)[C@H](C(=O)O[C@H](C#N)c2cccc(Oc3ccccc3)c2)[C@@H]1/C=C(\Cl)C(F)(F)F
inactive: Potency [1] | max response [2] -24.1% | Potency [3] | Potency [4] | Potency [5] | Potency [9] | Potency [6] | Potency [7] | Potency [8]

O=C(CCl)Nc1ccccc1
inactive: Potency [1] | Potency [3] | Potency [4] | Potency [5] | Potency [9] | Potency [7]
active: Potency [2] 38.9 µM

N#CCCO
inactive: Potency [1] | max response [2] 5.8% | Potency [3] | Potency [4] | Potency [5] | Potency [9] | Potency [6] | Potency [7] | Potency [8]

CN(C)CCc1c[nH]c2ccc(O)cc12
inactive: Potency [1] | max response [2] 2.26% | Potency [3] | Potency [4] | Potency [5] | Potency [9] | Potency [7] | Potency [8]

CCOC(=O)C1(c2ccccc2)CCN(CCC(C#N)(c2ccccc2)c2ccccc2)CC1
inactive: Potency [10] | Potency [3] | Potency [4] | Potency [5] | Potency [6] | Potency [8]

CN(C)S(=O)(=O)N(SC(F)(Cl)Cl)c1ccccc1
active: Potency [1] 21.9 µM | Potency [2] 4.36 µM | Potency [3] 13.8 µM | Potency [4] 12.3 µM | Potency [5] 9.77 µM | Potency [9] 7.76 µM | Potency [6] 4.9 µM | Potency [8] 4.9 µM
inactive: Potency [7]

NNC(=O)c1ccccc1
inactive: Potency [1] | max response [2] -4.85% | Potency [3] | Potency [4] | Potency [5] | Potency [9] | Potency [6] | Potency [7] | Potency [8]

CCCN(CCC)c1c([N+](=O)[O-])cc(S(N)(=O)=O)cc1[N+](=O)[O-]
inactive: Potency [7]
active: Potency [1] 24.5 µM | Potency [2] 35.4 µM | Potency [3] 23.3 µM | Potency [4] 33.5 µM | Potency [5] 43.6 µM | Potency [9] 13.1 µM | Potency [6] 11 µM | Potency [8] 26.2 µM

CC(C)OC(=S)S
inactive: Potency [1] | max response [2] 12.1% | Potency [3] | Potency [4] | Potency [5] | Potency [9] | Potency [7] | Potency [8]

ClC1=C(Cl)C2(Cl)C3C(Cl)C(Cl)CC3C1(Cl)C2(Cl)Cl (stereo not drawn)
active: Potency [10] 48.8 µM and 49 µM | Potency [2] 48.8 µM | Potency [3] 48.8 µM and 49 µM | Potency [8] 48.8 µM and 49 µM

CC(C)(C)C(O)/C(=C\c1ccc(Cl)cc1Cl)n1cncn1 (stereo not drawn)
inactive: Potency [7]
active: Potency [10] 29.7 µM | Potency [2] 26.5 µM | Potency [6] 52.8 µM

C[C@]12CC[C@H]3[C@@H](CCC4=CC(=O)CC[C@@]43C)[C@@H]1CC[C@@H]2O
active: Potency [2] 48.6 µM
inactive: Potency [1] | Potency [3] | Potency [4] | Potency [5] | Potency [9] | Potency [7]

Nc1ccccc1C(=O)OC/C=C/c1ccccc1
inactive: Potency [1] | Potency [3] | Potency [4] | Potency [5] | Potency [9] | Potency [6] | Potency [7] | Potency [8]
active: Potency [2] 24.6 µM

[Hg+2].[I-].[I-]
active: Potency [1] 12.3 µM | Potency [2] 2.45 µM | Potency [3] 24.5 µM | Potency [4] 12.3 µM | Potency [5] 11 µM | Potency [9] 11 µM | Potency [6] 6.16 µM | Potency [8] 21.9 µM

O=[N+]([O-])c1cc([N+](=O)[O-])c2ccccc2c1
inactive: Potency [10] | max response [2] 4.65% | Potency [4] | Potency [6] | Potency [7]

CCCCCCCCCCCCCC[P+](CCCCCC)(CCCCCC)CCCCCC (tested in a mixture with another compound)
inactive: Potency [7]
active: Potency [1] 49 µM | Potency [2] 3.47 µM | Potency [3] 13.8 µM | Potency [4] 38.9 µM | Potency [5] 24.6 µM | Potency [9] 24.6 µM | Potency [6] 24.6 µM | Potency [8] 13.8 µM
